“And” between values parts separate entries of the source, which are not always exact repeats. Identical values can stand only once. Screen size: about 5,500 compounds; about 2,000 (36%) were called active. About 18% were inconclusive and are not listed. Some of the results follow. Values without a mark were called inactive. Rule as the data show it: active = normalized growth mostly below about 0.91 (no sharp cut-off); inconclusive = no clear call, values can overlap the other calls; inactive = mostly above about 0.92.
Assay: chemical genetic growth profiling, strain panel (AID 1159580);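 also: tested at 20 µM; growth read once vehicle control cultures reached saturation at 30 °C; 1 = growth at the plate median or of vehicle wells; lower values mean less growth of the strain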
Conditions: S. cerevisiae deletion strains, growth OD
[1] = locus YDR150W, strain NUM1, hits give low values
[2] = locus YNL153C, strain GIM3, hits give low values
[3] = locus YPL241C, strain CIN2, hits give low values
[4] = locus YAL013W, strain DEP1, hits give low values
[5] = locus YBR229C, strain ROT2, hits give low values
[6] = locus YDL101C, strain DUN1, hits give low values
[7] = locus YEL061C, strain CIN8, hits give low values
[8] = locus YGR078C, strain PAC10, hits give low values
[9] = locus YGR229C, strain SMI1, hits give low values
[10] = locus YHR030C, strain SLT2, hits give low values
[11] = locus YHR087W, strain rtc3, hits give low values
[12] = locus YJL187C, strain SWE1, hits give low values
[13] = locus YJR043C, strain POL32, hits give low values
[14] = locus YJR075W, strain HOC1, hits give low values
[15] = locus YLR039C, strain RIC1, hits give low values
[16] = locus YLR058C, strain SHM2 (second series), hits give low values
[17] = locus YLR085C, strain ARP6, hits give low values
[18] = locus YLR262C, strain YPT6, hits give low values
[19] = locus YML094W, strain GIM5, hits give low values
[20] = locus YMR219W, strain ESC1, hits give low values
[21] = locus YMR263W, strain SAP30, hits give low values
[22] = locus YNL298W, strain CLA4 (second series), hits give low values
[23] = locus YNL322C, strain KRE1, hits give low values
[24] = locus YNR030W, strain Alg12, hits give low values
[25] = locus YPL055C, strain LGE1, hits give low values
[26] = locus YPR135W, strain CTF4, hits give low values

SMILES: Cc1ccc([N+](=O)[O-])cc1S(=O)(=O)N(C)C
- normalized growth (locus YAL040C, strain CLN3, hits give low values): 0.984
- normalized growth (locus YCL061C, strain MRC1 (second series), hits give low values): 1
- normalized growth [1]: 1.03
- normalized growth (locus YDR363W, strain ESC2, hits give low values): 0.972
- normalized growth (locus YER002W, strain NOP16, hits give low values): 1
- normalized growth [2]: 0.846
- normalized growth (locus YNL175C, strain NOP13, hits give low values): 0.996
- normalized growth (locus YNL197C, strain WHI3, hits give low values): 0.926
- normalized growth (locus YNL224C, strain SQS1, hits give low values): 0.979
- normalized growth (locus YOR083W, strain WHI5 (second series), hits give low values): 0.955
- normalized growth [3]: 0.998

SMILES: CN1c2ccccc2C(=O)NC1c1ccc([N+](=O)[O-])s1 (centres undefined)
- normalized growth [4]: 1
- normalized growth [5]: 0.988
- normalized growth [6]: 1.02
- normalized growth [1]: 1
- normalized growth [7]: 0.967
- normalized growth [8]: 1.02
- normalized growth [9]: 0.989
- normalized growth [10]: 1
- normalized growth [11]: 0.991
- normalized growth [12]: 0.996
- normalized growth [13]: 1.01
- normalized growth [14]: 1.02
- normalized growth [15]: 1.02
- normalized growth [16]: 0.995
- normalized growth [17]: 1.03
- normalized growth [18]: 1.05
- normalized growth [19]: 0.989
- normalized growth [20]: 0.995
- normalized growth [21]: 1
- normalized growth (locus YMR307W, strain GAS1, hits give low values): 1.01
- normalized growth [2]: 1.02
- normalized growth [22]: 1.01
- normalized growth [23]: 0.995
- normalized growth [24]: 0.988
- normalized growth [25]: 0.971
- normalized growth [3]: 1
- normalized growth [26]: 1.05

SMILES: O=[N+]([O-])c1ccc2c(c1)NC(c1ccc([N+](=O)[O-])s1)O2 (centres undefined)
- normalized growth [4]: 0.0563 (active)
- normalized growth [5]: 0.0525 (active)
- normalized growth (locus YCL061C, strain MRC1, hits give low values): 0.0508 (active)
- normalized growth [6]: 0.0673 (active)
- normalized growth (locus YDL134C, strain PPH21, hits give low values): 0.0453 (active)
- normalized growth [1]: 0.0493 (active)
- normalized growth [7]: 0.049 (active)
- normalized growth (locus YGR052W, strain FMP48, hits give low values): 0.104 (active)
- normalized growth [8]: 0.0481 (active)
- normalized growth [9]: 0.0516 (active)
- normalized growth [10]: 0.0641 (active) and 0.114 (active)
- normalized growth (locus YHR079C, strain IRE1, hits give low values): 0.11 (active)
- normalized growth (locus YHR082C, strain KSP1, hits give low values): 0.106 (active)
- normalized growth [11]: 0.0539 (active)
- normalized growth (locus YJL095W, strain BCK1, hits give low values): 0.1 (active)
- normalized growth [12]: 0.0478 (active)
- normalized growth [13]: 0.0509 (active)
- normalized growth (locus YJR066W, strain TOR1, hits give low values): 0.1 (active)
- normalized growth [14]: 0.0918 (active)
- normalized growth (locus YKL171W, strain NNK1, hits give low values): 0.387 (active)
- normalized growth (locus YKL203C, strain TOR2, hits give low values): 0.0984 (active)
- normalized growth [15]: 0.0606 (active)
- normalized growth [16]: 0.0478 (active)
- normalized growth [17]: 0.0638 (active)
- normalized growth (locus YLR113W, strain HOG1, hits give low values): 0.187 (active)
- normalized growth [18]: 0.0626 (active)
- normalized growth [19]: 0.0601 (active)
- normalized growth [20]: 0.0484 (active)
- normalized growth [21]: 0.0575 (active)
- normalized growth [2]: 0.0476 (active)
- normalized growth (locus YNL183C, strain NPR1, hits give low values): 0.108 (active)
- normalized growth (locus YNL207W, strain RIO2, hits give low values): 0.107 (active)
- normalized growth [22]: 0.0735 (active)
- normalized growth [23]: 0.0534 (active)
- normalized growth [24]: 0.063 (active)
- normalized growth (locus YOR119C, strain RIO1, hits give low values): 0.0996 (active)
- normalized growth (locus YOR231W, strain MKK1, hits give low values): 0.101 (active)
- normalized growth [25]: 0.0657 (active)
- normalized growth [3]: 0.0629 (active)
- normalized growth (locus YPL256C, strain CLN2, hits give low values): 0.17 (active)
- normalized growth [26]: 0.149 (active)
